# Measured values published in the supplement of paper PMC11417369.
# In all, about 25,000 sequences were measured (“ln(normalized median fluorescence intensity)”: median about 9.3, highest 2% from about 10 on). What follows is part of a selection rich in the highest values, with near analogues and random picks from the rest.
# System: PF3D7_0420300 AP2 domain 1 (GST-tagged)
# Assay: gcPBM binding intensity (ln(normalized median fluorescence intensity)); higher = stronger DNA binding
# In short: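 Alexa488 anti-GST antibody, scanned at 488 nm, detected GST-tagged P. falciparum DNA-binding domains that had been expressed in E. coli and incubated for 1 h on an Agilent 4 × 180k array. The array carried primer-extended double-stranded 36-bp intergenic genomic probes and negative controls. Binding intensity is the highest Masliner-normalised natural-log median intensity across replicate spots of either orientation of each probe.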
row,Sequence,gcPBM binding intensity (ln)
1,TTTAAAAGATAAAACACACATACTAATAAAAAACAA [CACACA_site2556],9.71
2,AAAAAAAAAAAACACACACACAAATACAAATACATA [CACACA_site415],10.2
3,ATTCTAAATATCAGTGCACACATTTCTACGCAAAGT [CACACA_site474],9.36
4,TATGAAATATTTATACACAGAACTTCATAATTTTCA [TGCATGCA_negctrl_site509],9.04
5,TATATATGTATATATGGTACAGAATATTCTACATTA [XGTACX_site5077],9.23
6,AAAAGAAAAAGAAAAACACACATAAATATAAATATA [CACACA_site1879],9.59
7,AAAAAAAATAAAAATAGTACTCAAAAAATTATGAAT [XGTACX_site3073],9.19
8,TATATATATATATGTACACACACACCGATAAATAAA [CACACA_site8041],9.99
9,GGGAGAAATTTATACATACACACATATATATATTAT [CACACA_site4039],9.62
10,ATAAAAAGGAAACACACACACACACCCATATATATA [CACACA_site904],10.2
11,AGCACCCACCAACACACACACACACCCACCCACCGA [CACACA_site368],10.3
12,ATTTCATACAGACACACACACAAACAAACATATATA [CACACA_site979],10.1
13,TACACCCACCCACATACACACACATACACATATATA [CACACA_site8503],10.2
14,ACAAAATGTAAATAAACACACATATATATATATATA [CACACA_site1281],9.3
15,TGCAAAAAATTCCACACACACACACCCATATAAATA [CACACA_site1230],10
16,TTTTCATTAAGATACTTATAATAGTTTATTAGTAAA [CACACA_negctrl_site586],8.77
17,GAAATACCGGAAAGCAAACACACATTTTAAAACCAT [CACACA_site3861],9.68
18,AAAACATACCTATATACACACATATAAATATAAATA [CACACA_site6956],9.71
19,TATATATATAAATACACACACACCCTAAAAATATAT [CACACA_site4970],10.1
20,TTACATTATATACATACACACCCACCCACAAAAAAA [CACACA_site8187],10.1
21,TAAAACATAAGAGACACACACACATATATATATATA [CACACA_site3643],9.9
22,ATAAAAATAACATATAAACACACATATATATATATA [CACACA_site9267],9.35
23,TATAAATAAATATACACACACACATATAAATATGTA [CACACA_site6504],10.1

row,Sequence,gcPBM binding intensity (ln)
1,AAAAAAAAAAAACACACACACACATAAATATATATA [CACACA_site149],10.2
2,ATTAATATTTAGACTTGTACATATATAATATATGTC [XGTACX_site3766],9.2
3,TTTGAAGGAAGGGGGGGAGGGGCCATAACAAAGGAA [GTGCAC_negctrl_site408],10.4
4,AAAAAAAAAAAAAATACACACAAATAATAAAAATAA [CACACA_site1431],9.85
5,TACCTATACAGACACACACACACACGCCCACAAAAA [CACACA_site6375],10.3
6,CCCACAGACGGACACACACACACACCGACACATATA [CACACA_site4356],10.2
7,TTTAAAAAAATTCATGCACACGAAATAAAAAGCACC [CACACA_site8214],9.71
8,AAAAAAAAATTGTGTACACATAATTATATCATATGT [CACACA_site4500],9.3
9,AAAATTAAAATATATACACACATATATATATTAAAT [CACACA_site4419],9.57
10,AATTAGATACTAACAAGTACATATATATATATATAT [XGTACX_site2252],9.59
11,AAGGATCACGCACAAACACACATATTTATATTTATA [CACACA_site6405],9.47
12,ATATATATATATATATATATATATATATATTATATA [XGTACX_negctrl_site48],8.89
13,AAAGAAAAAAAAAACACACACACACGCATTCAATAT [CACACA_site6169],10.1
14,TATTAAACTGGACACACACACACACCCATATATAAA [CACACA_site4579],10.2
15,AAGAGAAAAATATATACACACACATAAATATATACA [CACACA_site8573],9.96
16,TCAAAAGAAATAAAAACATGCATAAAAGTAAAAATA [TGCATGCA_site832],9.33
17,AGAAATACAAAATAAATATAAGAAACAAAATATTTA [CACACA_negctrl_site780],9.42
18,AAAATACATAAACACACACACACACCGATATATATA [CACACA_site9186],10.3
19,TTTATATTATAATATAATAATGATCTTAATTTTTTT [XGTACX_negctrl_site100],8.91
20,CACACCCACCAACACACACACAAAAAAAAAAAGAAA [CACACA_site500],9.59
21,ATAACTTGTATATATACACACACACCCTTTCTTTTT [CACACA_site8600],10.1
22,TTAAGATAGCAAATATGTACACATTTGTAAAATAAA [XGTACX_site4837],9.25
23,AAGAGAAATGGGCACACACACACATATTATAGATAT [CACACA_site6828],10.2

row,Sequence,gcPBM binding intensity (ln)
1,TACACGCATAAACACACACACACACCCATATATATA [CACACA_site8114],10.4
2,AATGGAAAAATAGGCACACACACATAAATACAGATA [CACACA_site4844],10.3
3,TATATTATGACCACCACACACCTATACACATAACAT [CACACA_site7199],9.62
4,CAAAAAAACAAACACACACACACACCCATATATATA [CACACA_site3653],10.2
5,TATATTGAAAATAAAACATGCAATCACTCATACATA [TGCATGCA_site248],9.36
6,TATATATATATATATACATGCATACATATACATACA [TGCATGCA_site897],9.14
7,AAAAAGAAAAAACTTACACACATATATACCCCCATG [CACACA_site4463],10.2
8,CACATACACATACAAACACACATTATATATATATAT [CACACA_site8460],9.62
9,TGAACACAGACAAATACACACAAAAAAAATAAATAA [CACACA_site4298],9.79
10,AACATACATAAACACACACACACACCCACAGAGACA [CACACA_site4430],10.4
11,CATATACAGAAACACACACACACATAAATAAATATA [CACACA_site1343],10.3
12,AGAATAAAAAGGAACACACACACACGCATATAAATA [CACACA_site7659],10.3
13,AAAAAAAAAATATACACACACACATACCCATAAATA [CACACA_site5981],9.99
14,AACACAGATAAATTAACACACACACCCATATATATA [CACACA_site9310],10.1
15,GACATTGATACCAGTAGTACCTATAGATGTTTGTTT [XGTACX_site5736],9.55
16,ATATAATTATAAAATAAACACACATATATATTTATA [CACACA_site8039],9.48
17,TCACCATATAAACGTGCACACTACAAAAATATATAA [CACACA_site5413],9.26
18,TATGCAAGGAACCACACACACACACGGAAATGTATA [CACACA_site6490],10.2
19,AAAAAAAAAAAAAGTACACACATACCTATAAATATA [CACACA_site6937],9.8
20,AGTATACACGAACACACACACACATATATAAATATA [CACACA_site6913],10.3
21,AAACTTGTAAGAAACACACACACACGCATATAAATA [CACACA_site6518],10
22,ATCTATAAATTTCCACGTACATATATATATATATAT [XGTACX_site4502],9.32
23,CACATACAGATATATACACACAAATATATATACTCA [CACACA_site4591],9.76

row,Sequence,gcPBM binding intensity (ln)
1,AGATTTAAATATCATACACACTTTATATATAATACA [CACACA_site4688],9.35
2,TAGTGATATAATTATGTGCACTTAATACAGGTCGAT,9.42
3,AAACATATAAACATATGTACATATAAACATATATAC [XGTACX_site5026],9.42
4,ATTATATATAAGAAGAGTACTGAATATGTGCAATAT [XGTACX_site4471],9.55
5,AAATGTACAGGACGCACACACATATTTATATTTATA [CACACA_site7689],9.67
6,CTAAAATACGGACACACACACACATATATATATATA [CACACA_site6138],10.2
7,TTATATTAATTTTGTTGTACTATTTGTGCATTAAAT [XGTACX_site4790],9.21
8,AAACCTACATAACATACACACGCATATATATAATTT [CACACA_site8923],9.69
9,ATAGAAGCTGTTGACGAAGAAAAAAAAAAAAAAAAA [CACACA_negctrl_site110],8.56
10,TACTTTTATATGAATACACACAGGAATATATATATG [CACACA_site3568],9.48
11,TATACATATACATATACACACACACCCATAAATAAA [CACACA_site8372],9.99
12,TTTTTATTTATTAATACACACACACCCACCCACAAA [CACACA_site7965],10.1
13,GTTTAACTGTTTTATACACACAATGTATCCAATAAA [CACACA_site5612],9.49
14,TATGTACAAATATGTACACACACACCGATATATATA [CACACA_site4487],9.96
15,AAAAAAAAAAAACACACACACACACTAGTACATACA [CACACA_site4551],10.2
16,AAACATTTACTATATTGTACTTAAGATCTTATCGTA [XGTACX_site3919],9.06
17,TTATATTCTAGAGACACATGCGATTTTTTATTTTAT [TGCATGCA_site649],9.42
18,CATACATACAGACACACACACATATAAATACATACA [CACACA_site6533],10
19,ATATCTTATGTTATCACACACACACGCACAAAACAG [CACACA_site6800],10.2
20,TTTTTTTTAATATTTTACATTGTCTGTTAACAAATA [CACACA_negctrl_site599],9.14
21,AAAAAAAAAAAACACACACACACACTAATATATAAA [CACACA_site8302],10.2
